Compounds without any hit were thinned out: in the full panel of roughly 79,000, 15% have a hit. Values without a mark were called inactive. Active and inactive are the calls of the source. No stated cut-off is given here; in the data, active means growth inhibition above about 70%; inactive means the rest.
Test: NCI Yeast Anticancer Drug Screen. Data for the wt1 strain (AID 149);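 further: 0% = growth of vehicle-treated wt1 cultures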
Conditions: S. cerevisiae wt1 strain (SPY 50644) growth inhibition, active compounds read high
Procedure: Growth inhibition of yeast strains with defined genetic alterations is measured as a screen for potential anti-cancer activity. Selected strains with alterations in DNA damage repair or cell cycle control were exposed to compounds and growth inhibition was measured relative to vehicle treated controls. The strain used in this assay is wt1

Structure (SMILES) | growth inhibition (at 1.2 µM) [%] | growth inhibition (at 3.7 µM) [%] | growth inhibition (at 11.0 µM) [%] | growth inhibition (at 33.0 µM) | growth inhibition (at 100.0 µM)
O=C(NNc1ccccc1)c1ccc(Cl)c(Cl)c1 | 0 | -1 | 1 | 16% | 46%
O=C(CC(=O)n1nc(-c2ccccc2)c(N=Nc2ccc(Cl)cc2)c1-c1ccccc1)Nc1cccc(Cl)c1 | -2 | -3 | -5 | -4% | -5%
OCc1ccccc1Cc1ccccc1 | 0 | -1 | 0 | -2% | -7%
C=C1CC(CCCl)(c2ccccc2)OC1=O (stereo not given) | -13 | -16 | 25 | 84% (active) | 98% (active)
COc1cc2ccnc(-c3c4ccccc4c(N)c4c(OC)c(OC)ccc34)c2cc1OC | -4 | -5 | -5 | -4% | 30%
C/C=C/SC(=Nc1ccccc1)Nc1ccccc1 | -3 | 0 | -7 | -15% | 97% (active)
CCCCCCC(O)CNCc1ccnc2ccc(OC)cc12 (stereo not given) | 2 | 9 | 4 | 8% | 18%
COC(=O)CCC(NC(=S)N/N=C(\C)c1ccccn1)C(=O)OC (stereo not given) | -10 | -22 | 2 | 47% | 85% (active)

— PubChem BioAssay (NCI)
